Source: PubChem BioAssay (Tox21)
Records with an inconclusive call do not appear. A call without a number means that no potency is given here. Activity calls are given as the source filed them. Calls follow the shape of the dose curve; as a rule, active = well fitted activation curve with a large enough effect in the signal ratio in the repeat runs (not every such curve was filed as active); inconclusive = weak or mixed curves, or effect the other way; inactive = flat fitted curve, though single readings scatter; the % refers to the signal ratio.

Each compound was assayed against Estrogen receptor beta (Homo sapiens) (UniProt Q92731) (assay: qHTS assay to identify small molecule agonists of the estrogen receptor beta (ER-beta) signaling pathway (AID 1259377)). Conditions: ER-beta-UAS-bla HEK293T, beta-lactamase FRET ratio, 16 h; series mostly up to 92.4 µM.
Chain of Estrogen receptor beta (Homo sapiens) (Q92731 whole entry, looked up): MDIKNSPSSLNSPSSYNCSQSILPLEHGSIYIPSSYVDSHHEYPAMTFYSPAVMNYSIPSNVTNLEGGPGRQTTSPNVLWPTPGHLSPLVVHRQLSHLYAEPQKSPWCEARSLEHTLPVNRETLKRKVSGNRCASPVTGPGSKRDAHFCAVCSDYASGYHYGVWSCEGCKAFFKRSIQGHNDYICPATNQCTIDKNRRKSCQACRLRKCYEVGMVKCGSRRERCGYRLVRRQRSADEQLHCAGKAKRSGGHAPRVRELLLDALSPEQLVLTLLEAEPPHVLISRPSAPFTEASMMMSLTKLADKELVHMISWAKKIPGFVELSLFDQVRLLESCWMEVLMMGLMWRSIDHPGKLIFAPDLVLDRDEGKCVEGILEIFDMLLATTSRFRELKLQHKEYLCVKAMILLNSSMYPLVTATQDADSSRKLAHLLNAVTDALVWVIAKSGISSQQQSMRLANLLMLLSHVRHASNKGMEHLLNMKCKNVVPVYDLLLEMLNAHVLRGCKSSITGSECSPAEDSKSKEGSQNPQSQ
Outline: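 ER-beta-UAS-bla HEK293T cells in medium with 2% charcoal-stripped FBS were exposed to compounds for 16 h at 37C. Beta-lactamase reporter activity was read as fluorescence after 2 h with LiveBLAzer B/G FRET substrate at room temperature.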
In the case of `CCN(Cc1cccnc1)C(=O)c1cccc(Cl)c1[C@]1(C)C(=O)N(Cc2ccc(OC)cc2OC)c2ccc(Cl)cc21`, the Potency is reported as “inactive”.
For `Clc1ccc(C(Cn2ccnc2)OCc2ccc(Sc3ccccc3)cc2)c(Cl)c1` (centres undefined), the Potency was “inactive”.
In the case of `O=C(N/N=C/c1ccccc1O)c1ccncc1`, the Potency is reported as “inactive”.
With `CCCCN1CCCC[C@H]1C(=O)Nc1c(C)cccc1C` the Potency was “inactive”.
`O=S1(=O)CC(Cl)(Cl)C(Cl)(Cl)C1` was tested, and the Potency was “inactive”.
For `Cn1cc(C(=O)[C@@H]2CCc3nc[nH]c3C2)c2ccccc21`, the Potency was “inactive”.
For `CC(C)CCCCCCCCCCCCCCC(=O)O`, the Potency was “inactive”.
For `Cc1[nH]cnc1C[C@H]1CCc2c(C)c3ccccc3n2C1=O`, the Potency was “inactive”.
For `NC(=O)NS(=O)(=O)c1ccc(N)cc1`, the Potency was “inactive”.
In the case of `C[n+]1ccn(Cc2ccccc2)c1`, the Potency is reported as “inactive”.
In the case of `COc1cc(-c2ccc(N=C=O)c(OC)c2)ccc1N=C=O`, the Potency is reported as “inactive”.
`OCCN1CCN(CC/C=C2/c3ccccc3Sc3ccc(C(F)(F)F)cc32)CC1` was tested, and the Potency was “inactive”.
For `Cc1onc(-c2ccccc2Cl)c1C(=O)N[C@@H]1C(=O)N2[C@@H]1SC(C)(C)[C@@H]2C(=O)O`, the Potency was “inactive”.
In the case of `CCCC(C)c1ccccc1O` (centres undefined), the Potency is reported as “inactive”.
In the case of `OCCCCCCCCCCCCBr`, the Potency is reported as “inactive”.
In the case of `C/C(=C(/OCCOc1ccc(Cl)cc1)c1ccc(Cl)cc1Cl)n1ccnc1`, the Potency is reported as “inactive”.
With `O=C(c1ccc(F)cc1)C1CCN(CCn2c(=O)[nH]c3ccccc3c2=O)CC1` the Potency was “inactive”.
`CCC(CN)=C(c1ccccc1)c1ccccc1` was tested, and the Potency was “inactive”.
With `CCOC(=O)O[C@]1(C(=O)OCCl)CC[C@H]2[C@@H]3CCC4=CC(=O)C=C[C@]4(C)[C@H]3[C@@H](O)C[C@@]21C` the Potency was “inactive”.
